Bioassay records from PubChem.
CHT inh: human CHT choline transport inhibition; Q9GZV3; CHT-expressing cells, membrane potential dye, choline response; hits give low values; B-score at 10 µM; actives 0.86% (n = 310,000); AID 488975;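 active = B-score over 3 SD under the library average, and starting fluorescence ratio not unusually high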;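 also: choline stimulus applied at its EC90 after an EC20 pre-addition; B-score computed on integrated fluorescence ratio after choline addition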
ANO1 block: mouse TMEM16A channel inhibition, primary screen; Q8BHY3; HEK293 TMEM16A/YFP iodide influx fluorescence, ionomycin; normalized B-score (activity score, 25-100; higher = stronger inhibition) at 10 µM; actives 1.2% (n = 310,000); AID 588511;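 active = ratio plate-corrected score three or more library SD toward inhibition, starting fluorescence score within five deviations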;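 also: score derived from kinetic fluorescence span divided by baseline fluorescence per well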
Target sequence (Q8BHY3 whole entry, looked up): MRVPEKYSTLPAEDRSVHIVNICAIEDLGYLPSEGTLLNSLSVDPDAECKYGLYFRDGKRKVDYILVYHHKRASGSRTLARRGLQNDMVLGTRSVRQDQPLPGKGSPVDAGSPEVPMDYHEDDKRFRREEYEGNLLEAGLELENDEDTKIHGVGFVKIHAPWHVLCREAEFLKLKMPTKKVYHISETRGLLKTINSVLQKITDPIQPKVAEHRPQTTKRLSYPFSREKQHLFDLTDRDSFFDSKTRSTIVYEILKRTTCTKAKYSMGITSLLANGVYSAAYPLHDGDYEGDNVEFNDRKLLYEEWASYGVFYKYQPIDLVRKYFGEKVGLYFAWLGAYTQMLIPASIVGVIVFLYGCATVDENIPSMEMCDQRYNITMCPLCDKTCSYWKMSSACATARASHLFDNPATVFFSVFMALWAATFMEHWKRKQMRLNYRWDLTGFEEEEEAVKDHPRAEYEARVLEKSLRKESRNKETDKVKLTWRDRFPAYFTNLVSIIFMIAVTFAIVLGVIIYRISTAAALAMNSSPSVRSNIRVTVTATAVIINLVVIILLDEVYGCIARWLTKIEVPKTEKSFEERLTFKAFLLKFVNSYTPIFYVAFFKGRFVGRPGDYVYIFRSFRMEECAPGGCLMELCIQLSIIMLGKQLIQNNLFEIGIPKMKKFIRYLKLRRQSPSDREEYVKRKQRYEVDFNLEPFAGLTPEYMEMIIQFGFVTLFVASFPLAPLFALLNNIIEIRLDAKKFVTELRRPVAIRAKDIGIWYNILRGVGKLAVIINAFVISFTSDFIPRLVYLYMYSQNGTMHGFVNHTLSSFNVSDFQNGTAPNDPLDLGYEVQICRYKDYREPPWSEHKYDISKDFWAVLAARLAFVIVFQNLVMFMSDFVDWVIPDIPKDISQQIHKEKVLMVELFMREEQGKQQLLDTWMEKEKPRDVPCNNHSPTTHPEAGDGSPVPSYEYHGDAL
CHT PAM: human CHT allosteric activation. Q9GZV3. CHT-expressing cells, membrane potential dye, choline EC20; hits give high values; LV-AA mutant CHT in HEK293 cells. B-score at 10 µM. actives 0.49% (n = 310,000);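 active = initial fluorescence not abnormally high and integrated response B-score, plate-corrected, over 3 SD above library mean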
ANO1 activ: activators or potentiators of mouse TMEM16A chloride channel; HEK293 TMEM16A/YFP-H148Q/I152L, iodide quench fluorescence; hits give low values; Q8BHY3; actives 0.3% (n = 340,000); AID 623877; B-score at 10 µM;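 active = fluorescence-ratio B-score plate-corrected deviation score at least 3 library SD below zero, with starting fluorescence score within 5 deviations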;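 also: channel opened by trigger with iodide after compound preincubation; score built on the fluorescence ratio of max minus min over baseline; more negative score means more quench and so TMEM16A activation or potentiation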
CHT block conf: confirmation of human choline transporter CHT inhibitors. shares compounds with CHT inh. CHT-expressing cells, choline membrane potential dye; LV-to-AA substituted CHT, HEK293 cells. CHT activity remaining % of control (hits give low values), % at 10 µM. actives 70% (n = 2,400). AID 493221;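 active = choline transporter activity left, mean of duplicates at 10 µM, below buffer-only control mean minus 3 SD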;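 also: depolarization triggered by choline at its EC90 following an EC20 pre-addition; 0% = hemicholinium-3 full block and 100% = buffer-only control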
HEK293 CHT ctr: counter-screen for CHT inhibitors: effect in parental HEK293 cells; shares compounds with CHT inh; membrane potential dye, choline response; active = decrease or increase beyond buffer ±3SD; membrane potential ratio readout (active if shifted either direction beyond buffer ±3SD; no single direction) at 10 µM; actives 4% (n = 2,400);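 also: parental cells lack the transporter so any hit is non-specific; ratio is peak minus trough fluorescence over baseline after EC90 choline challenge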
An asterisk follows results filed as active; i = inactive; . = no result shown. Most compounds without a hit are left out; they make up all but 2.3% or so of the library.

SMILES | CHT inh | ANO1 block | CHT PAM | ANO1 activ | CHT block conf | HEK293 CHT ctr
CC(Sc1nc2ccccc2s1)C(=O)Nc1nnc(C(C)C)s1 (centres undefined) | -5.3* | i | i | i | i | i
Cc1cccn2c(CNCC3OCCc4ccccc43)c(C(=O)N3CCCCC3)nc12 (centres undefined) | -6.6* | i | i | i | 48%* | -13*
COC(=O)c1nc2ccc(N3CCOCC3)cc2c(C)c1C(=O)OC | -5.7* | i | i | i | i | i
CSc1ccc(-c2sc(Nc3cccc4ccccc34)n[n+]2-c2ccccc2)cc1 | i | i | i | i | . | .
COc1ccc(C2(c3ccc(OC)cc3)NC(=O)N(CC(=O)NC3(C#N)CCCCC3)C2=O)cc1 | . | . | . | i | . | .
Cc1cccc(NC2=C(NCCO)C(=O)c3ccccc3C2=O)c1 | -7.7* | i | i | i | 45%* | 2.5*
CCOc1ccc(NC(=O)CN(C)Cc2ccc3c(c2)OCO3)cc1S(=O)(=O)N1CCCC1 | . | . | . | i | . | .
CCOCCCN(C)C1CCN(C(=O)c2oc3ccccc3c2NC(=O)c2cccc([N+](=O)[O-])c2)CC1 | -6.3* | i | i | i | 38%* | 4.3*
COC(=O)CSc1nnc2c3c4c(sc3nc(-n3nc(C)cc3C)n12)COC(C)(C)C4 | i | i | i | i | . | .
O=C(CNC(=O)c1cccs1)OCC(=O)c1ccc([N+](=O)[O-])cc1 | -5.1* | i | i | i | i | i
COC(=O)c1ccc(Cn2c(CN3CCOCC3)nc3ccccc3c2=O)o1 | -5.2* | i | i | i | i | i
Cc1nc(NCc2ccccn2)c2c3c(sc2n1)CCCC3 | i | i | i | i | . | .
Oc1c(Br)cc(Br)cc1C=Nc1cccnc1 | -7.8* | i | i | i | 62%* | i
COC(=O)CSc1[nH]c2ccc(F)cc2c1[N+](=O)[O-] | -7.2* | i | i | i | 15%* | i
COc1cc(C)ccc1S(=O)(=O)NC1CC(C)(C)NC(C)(C)C1 | i | i | i | i | . | .
COc1ccc([C@H]2CC(=O)C=C(c3ccc(OC)cc3OC)C2)cc1 | . | . | . | i | . | .
CC(=O)N(c1ccccc1)c1nc(/C=C/C(=O)Nc2c(C)cc(C)cc2C)cs1 | -5.3* | i | i | i | i | i
CC1CCN(CCCCOc2ccc([N+](=O)[O-])cc2)CC1 | i | i | i | i | . | .
NC(N)=N/N=C/c1ccc(Cl)c(Cl)c1 | -5.4* | i | i | i | 41%* | i
CCOC(=O)c1ccccc1Oc1c(F)c(F)nc(NCCO)c1F | -5.5* | i | i | i | 55%* | i
CCOC(=O)[C@H]1[C@H]2COc3ccc(Br)cc3[C@@H]2N2C(=O)N(c3ccccc3)C(=O)[C@@]12C | . | . | . | i | . | .
CCn1c(SCC(=O)Nc2ccccc2C(=O)OC)nnc1-c1ccoc1C | -5.6* | i | i | i | i | i
CCCCNC(=O)Nc1nnc(SCC(=O)OCC)s1 | i | i | i | i | . | .
C/C(=N/Nc1ccc(C(=O)c2c(C)cc3ccccn23)cc1[N+](=O)[O-])c1ccc(O)cc1 | . | . | . | i | . | .
CC(C)COCC(CN(Cc1ccccc1)c1ccccc1)N1CCCC1 (centres undefined) | -5.2* | i | i | i | i | i
SMILES | CHT inh | ANO1 block | CHT PAM | ANO1 activ | CHT block conf | HEK293 CHT ctr
O=S(=O)(Nc1nc2ccccc2nc1NCC1CCCO1)c1cc(Cl)ccc1Cl (centres undefined) | -5.6* | i | i | i | 45%* | i
O=C(NNC1=C(C(=O)C(F)(F)F)CCC1)c1ccccc1O | -6.5* | 100* | i | i | 31%* | i
CCc1nn2c(NCCOC)cc(C)nc2c1-c1ccc(F)cc1 | -5.1* | i | i | i | 48%* | i
CCc1cc2c(NCc3ccco3)ncnc2s1 | -6.6* | i | i | i | 50%* | i
O=C(C1CCCN(c2ncnc3c2nc2n3CCCCC2)C1)N1CCN(c2ccc(Cl)cc2)CC1 (centres undefined) | -7.8* | i | i | i | 40%* | i
Cc1ccc(C)c(N(C)S(=O)(=O)c2cccc3nsnc23)c1 | -5.2* | i | i | i | i | i
CSC1=NSC2=NC(=O)/C(=C\c3ccc(OC(=O)c4ccco4)cc3)C(=N)N12 | i | i | i | i | . | .
S=C(NCCCN1CCOCC1)Nc1cccc(-c2nnc3n2CCCCC3)c1 | -5.2* | i | i | i | 61%* | i
CCOc1ccccc1NC(=O)CSc1nc2ccccc2nc1N1CCCC1 | -5.5* | i | i | i | i | i
O=C(Cc1ccccc1)Nc1ccc(NC(=O)c2cccs2)c(Cl)c1 | i | i | i | i | . | .
COc1ccc(CN2C(=O)c3ccccc3C(/C=N/OCc3ccc(Cl)cc3)C2=O)cc1 (centres undefined) | i | i | i | i | . | .
CCCn1nc([N+](=O)[O-])c(C(C#N)c2nc3ccccc3o2)c(Cl)c1=O (centres undefined) | -12* | 100* | i | i | 16%* | i
CCN1CCN(c2cc(C)c3cc(NC(=S)N4CCCCC4)ccc3n2)CC1 | -6.7* | i | i | i | 47%* | i
Cc1ccc(-c2csc3ncn(CC#N)c(=O)c23)cc1 | -5.6* | i | i | i | 50%* | i
NC(=O)C1CCN(C(=O)C2CCN(C(=O)Nc3ccccc3)CC2)CC1 | . | . | . | i | . | .
CCOC(=O)c1cc2c(ccn2-c2ccc(F)cc2)n1CC(=O)N(CC)CC | i | i | i | i | . | .
COC(=O)C(C)Sc1nc2c(c(=O)[nH]c(=O)n2C)n1CCC(C)C (centres undefined) | -5.1* | i | i | . | 40%* | i
COc1cc(/C=N/NC(=O)CCC(=O)Nc2ccc(Br)cc2)ccc1O | i | i | i | i | . | .
